Reference: the supplement of paper PMC11732987, “Enantioselective OTUD7B fragment discovery through chemoproteomics screening and high-throughput optimisation” (Communications Chemistry, 2025)

Assays:
Test in all cases: log2 ratio of Biotin-Ahx-Ub-VS probe labelling (fragment/DMSO); higher = less target engagement (more negative = stronger competition), active = hit call of the paper (q ≤ 0.05, log2 ratio ≤ -1)
Details in all cases: compound concentration: 200 uM; treatment time: 3 h
USP19 = target: T1, USP19 (UniProt O94966)
T1 sequence (whole entry): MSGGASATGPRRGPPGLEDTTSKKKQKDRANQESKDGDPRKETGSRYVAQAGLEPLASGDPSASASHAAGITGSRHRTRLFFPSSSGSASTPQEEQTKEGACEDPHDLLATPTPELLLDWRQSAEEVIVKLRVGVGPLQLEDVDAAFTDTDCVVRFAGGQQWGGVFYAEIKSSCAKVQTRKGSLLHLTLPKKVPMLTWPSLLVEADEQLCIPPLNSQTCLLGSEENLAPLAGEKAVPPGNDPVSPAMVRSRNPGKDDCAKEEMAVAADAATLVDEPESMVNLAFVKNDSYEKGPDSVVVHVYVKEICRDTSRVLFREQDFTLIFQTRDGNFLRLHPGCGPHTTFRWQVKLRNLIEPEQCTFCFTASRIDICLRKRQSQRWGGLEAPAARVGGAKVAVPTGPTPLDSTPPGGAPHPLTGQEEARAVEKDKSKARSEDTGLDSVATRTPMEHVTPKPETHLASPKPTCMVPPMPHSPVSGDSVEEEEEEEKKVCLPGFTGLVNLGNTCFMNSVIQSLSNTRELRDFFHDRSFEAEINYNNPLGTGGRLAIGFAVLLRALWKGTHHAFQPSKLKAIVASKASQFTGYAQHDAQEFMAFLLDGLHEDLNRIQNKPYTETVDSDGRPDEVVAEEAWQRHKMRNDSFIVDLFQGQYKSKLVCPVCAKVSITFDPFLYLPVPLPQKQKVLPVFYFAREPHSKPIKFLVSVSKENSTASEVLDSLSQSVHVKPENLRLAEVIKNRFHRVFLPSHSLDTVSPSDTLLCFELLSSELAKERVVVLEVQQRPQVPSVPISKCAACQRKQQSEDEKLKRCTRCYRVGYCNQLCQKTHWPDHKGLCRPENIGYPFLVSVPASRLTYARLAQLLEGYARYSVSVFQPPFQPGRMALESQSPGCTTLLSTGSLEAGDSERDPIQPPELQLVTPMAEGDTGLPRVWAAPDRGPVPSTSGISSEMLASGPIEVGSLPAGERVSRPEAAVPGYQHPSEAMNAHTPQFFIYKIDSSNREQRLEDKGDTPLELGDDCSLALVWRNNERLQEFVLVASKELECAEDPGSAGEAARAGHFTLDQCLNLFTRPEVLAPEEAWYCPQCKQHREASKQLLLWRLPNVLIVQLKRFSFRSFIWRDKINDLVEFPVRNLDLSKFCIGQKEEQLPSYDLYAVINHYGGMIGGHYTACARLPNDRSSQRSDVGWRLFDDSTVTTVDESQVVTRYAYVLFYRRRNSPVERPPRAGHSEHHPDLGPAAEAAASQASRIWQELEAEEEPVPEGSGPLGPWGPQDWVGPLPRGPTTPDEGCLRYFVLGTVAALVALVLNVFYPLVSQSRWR
Outline: (§1)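 HEK293T lysate in Tris/CHAPS/IGEPAL buffer with protease inhibitors (495 µg per sample) was given fragment at 200 µM or vehicle for 3 h, in triplicate. It then received Biotin-Ahx-Ub-VS at 0.5 µM final for 1 h. Labelled DUBs were NeutrAvidin-enriched, digested with LysC and trypsin, and run by diaPASEF LC-MS/MS. Values are average log2 fragment/vehicle ratios by unpaired t-test on global-median-normalised Spectronaut quantities of proteins with ≥2 unique peptides.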

USP24 = USP24 (UniProt Q9UPU5)
Outline: as §1

USP25 = target: T2, USP25 (UniProt Q9UHP3)
T2 sequence (whole entry): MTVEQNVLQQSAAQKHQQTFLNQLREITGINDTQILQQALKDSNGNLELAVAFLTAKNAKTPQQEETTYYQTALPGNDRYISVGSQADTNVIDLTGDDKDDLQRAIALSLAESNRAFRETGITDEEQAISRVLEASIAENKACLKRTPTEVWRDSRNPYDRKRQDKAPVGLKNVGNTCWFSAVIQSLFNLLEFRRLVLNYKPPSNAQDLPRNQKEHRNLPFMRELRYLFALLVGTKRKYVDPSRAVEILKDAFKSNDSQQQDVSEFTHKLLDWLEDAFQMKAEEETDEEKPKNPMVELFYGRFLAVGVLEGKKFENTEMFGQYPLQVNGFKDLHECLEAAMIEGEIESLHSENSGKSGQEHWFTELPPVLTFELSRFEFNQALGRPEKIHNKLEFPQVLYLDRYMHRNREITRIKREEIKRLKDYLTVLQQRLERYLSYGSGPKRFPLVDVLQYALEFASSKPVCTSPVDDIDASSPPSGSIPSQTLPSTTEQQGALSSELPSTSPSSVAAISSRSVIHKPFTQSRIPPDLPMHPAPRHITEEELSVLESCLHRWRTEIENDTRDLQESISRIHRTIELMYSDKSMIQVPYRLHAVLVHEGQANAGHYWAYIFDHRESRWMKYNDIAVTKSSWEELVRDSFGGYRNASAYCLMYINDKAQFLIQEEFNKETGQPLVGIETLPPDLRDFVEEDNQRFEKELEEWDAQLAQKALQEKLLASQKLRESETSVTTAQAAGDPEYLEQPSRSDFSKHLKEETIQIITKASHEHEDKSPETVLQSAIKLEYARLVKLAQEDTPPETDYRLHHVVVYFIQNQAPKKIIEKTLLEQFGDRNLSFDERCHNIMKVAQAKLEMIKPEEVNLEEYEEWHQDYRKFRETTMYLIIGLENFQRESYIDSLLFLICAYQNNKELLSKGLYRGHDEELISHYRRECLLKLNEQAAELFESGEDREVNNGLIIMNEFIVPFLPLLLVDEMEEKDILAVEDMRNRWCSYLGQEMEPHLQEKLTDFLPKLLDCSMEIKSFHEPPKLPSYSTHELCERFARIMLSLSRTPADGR
Outline: as §1

USP28 = target: T3, USP28 (UniProt Q96RU2)
T3 sequence (whole entry): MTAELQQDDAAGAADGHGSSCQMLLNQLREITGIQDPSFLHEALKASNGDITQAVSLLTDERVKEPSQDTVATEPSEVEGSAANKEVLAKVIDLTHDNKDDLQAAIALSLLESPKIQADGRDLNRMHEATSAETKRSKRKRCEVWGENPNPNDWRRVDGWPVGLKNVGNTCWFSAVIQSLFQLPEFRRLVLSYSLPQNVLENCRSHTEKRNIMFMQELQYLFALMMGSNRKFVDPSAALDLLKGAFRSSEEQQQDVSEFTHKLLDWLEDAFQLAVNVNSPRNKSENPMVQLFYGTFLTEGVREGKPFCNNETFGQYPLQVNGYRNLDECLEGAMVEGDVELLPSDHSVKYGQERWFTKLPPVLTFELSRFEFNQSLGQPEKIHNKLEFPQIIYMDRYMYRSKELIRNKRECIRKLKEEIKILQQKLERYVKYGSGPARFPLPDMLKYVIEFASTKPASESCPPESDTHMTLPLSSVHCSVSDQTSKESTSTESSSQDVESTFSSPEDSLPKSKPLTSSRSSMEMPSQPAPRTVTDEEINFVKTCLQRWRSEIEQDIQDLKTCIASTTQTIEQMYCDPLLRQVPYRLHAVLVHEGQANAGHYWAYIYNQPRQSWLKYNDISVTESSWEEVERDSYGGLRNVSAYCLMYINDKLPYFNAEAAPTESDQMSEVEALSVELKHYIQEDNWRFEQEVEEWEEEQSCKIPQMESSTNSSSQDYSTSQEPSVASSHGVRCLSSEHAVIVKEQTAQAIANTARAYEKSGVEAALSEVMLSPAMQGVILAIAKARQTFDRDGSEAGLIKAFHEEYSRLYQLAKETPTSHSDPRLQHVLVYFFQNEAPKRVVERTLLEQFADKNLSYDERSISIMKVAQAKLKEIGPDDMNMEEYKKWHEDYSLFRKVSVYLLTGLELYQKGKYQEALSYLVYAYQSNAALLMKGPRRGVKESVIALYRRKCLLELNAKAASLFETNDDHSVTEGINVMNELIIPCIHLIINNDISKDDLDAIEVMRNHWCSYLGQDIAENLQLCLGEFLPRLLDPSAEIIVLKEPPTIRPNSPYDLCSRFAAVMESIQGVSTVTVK
Outline: as §1

Measured: log2 ratio of Biotin-Ahx-Ub-VS probe labelling

Chain of USP24 (Q9UPU5 whole entry): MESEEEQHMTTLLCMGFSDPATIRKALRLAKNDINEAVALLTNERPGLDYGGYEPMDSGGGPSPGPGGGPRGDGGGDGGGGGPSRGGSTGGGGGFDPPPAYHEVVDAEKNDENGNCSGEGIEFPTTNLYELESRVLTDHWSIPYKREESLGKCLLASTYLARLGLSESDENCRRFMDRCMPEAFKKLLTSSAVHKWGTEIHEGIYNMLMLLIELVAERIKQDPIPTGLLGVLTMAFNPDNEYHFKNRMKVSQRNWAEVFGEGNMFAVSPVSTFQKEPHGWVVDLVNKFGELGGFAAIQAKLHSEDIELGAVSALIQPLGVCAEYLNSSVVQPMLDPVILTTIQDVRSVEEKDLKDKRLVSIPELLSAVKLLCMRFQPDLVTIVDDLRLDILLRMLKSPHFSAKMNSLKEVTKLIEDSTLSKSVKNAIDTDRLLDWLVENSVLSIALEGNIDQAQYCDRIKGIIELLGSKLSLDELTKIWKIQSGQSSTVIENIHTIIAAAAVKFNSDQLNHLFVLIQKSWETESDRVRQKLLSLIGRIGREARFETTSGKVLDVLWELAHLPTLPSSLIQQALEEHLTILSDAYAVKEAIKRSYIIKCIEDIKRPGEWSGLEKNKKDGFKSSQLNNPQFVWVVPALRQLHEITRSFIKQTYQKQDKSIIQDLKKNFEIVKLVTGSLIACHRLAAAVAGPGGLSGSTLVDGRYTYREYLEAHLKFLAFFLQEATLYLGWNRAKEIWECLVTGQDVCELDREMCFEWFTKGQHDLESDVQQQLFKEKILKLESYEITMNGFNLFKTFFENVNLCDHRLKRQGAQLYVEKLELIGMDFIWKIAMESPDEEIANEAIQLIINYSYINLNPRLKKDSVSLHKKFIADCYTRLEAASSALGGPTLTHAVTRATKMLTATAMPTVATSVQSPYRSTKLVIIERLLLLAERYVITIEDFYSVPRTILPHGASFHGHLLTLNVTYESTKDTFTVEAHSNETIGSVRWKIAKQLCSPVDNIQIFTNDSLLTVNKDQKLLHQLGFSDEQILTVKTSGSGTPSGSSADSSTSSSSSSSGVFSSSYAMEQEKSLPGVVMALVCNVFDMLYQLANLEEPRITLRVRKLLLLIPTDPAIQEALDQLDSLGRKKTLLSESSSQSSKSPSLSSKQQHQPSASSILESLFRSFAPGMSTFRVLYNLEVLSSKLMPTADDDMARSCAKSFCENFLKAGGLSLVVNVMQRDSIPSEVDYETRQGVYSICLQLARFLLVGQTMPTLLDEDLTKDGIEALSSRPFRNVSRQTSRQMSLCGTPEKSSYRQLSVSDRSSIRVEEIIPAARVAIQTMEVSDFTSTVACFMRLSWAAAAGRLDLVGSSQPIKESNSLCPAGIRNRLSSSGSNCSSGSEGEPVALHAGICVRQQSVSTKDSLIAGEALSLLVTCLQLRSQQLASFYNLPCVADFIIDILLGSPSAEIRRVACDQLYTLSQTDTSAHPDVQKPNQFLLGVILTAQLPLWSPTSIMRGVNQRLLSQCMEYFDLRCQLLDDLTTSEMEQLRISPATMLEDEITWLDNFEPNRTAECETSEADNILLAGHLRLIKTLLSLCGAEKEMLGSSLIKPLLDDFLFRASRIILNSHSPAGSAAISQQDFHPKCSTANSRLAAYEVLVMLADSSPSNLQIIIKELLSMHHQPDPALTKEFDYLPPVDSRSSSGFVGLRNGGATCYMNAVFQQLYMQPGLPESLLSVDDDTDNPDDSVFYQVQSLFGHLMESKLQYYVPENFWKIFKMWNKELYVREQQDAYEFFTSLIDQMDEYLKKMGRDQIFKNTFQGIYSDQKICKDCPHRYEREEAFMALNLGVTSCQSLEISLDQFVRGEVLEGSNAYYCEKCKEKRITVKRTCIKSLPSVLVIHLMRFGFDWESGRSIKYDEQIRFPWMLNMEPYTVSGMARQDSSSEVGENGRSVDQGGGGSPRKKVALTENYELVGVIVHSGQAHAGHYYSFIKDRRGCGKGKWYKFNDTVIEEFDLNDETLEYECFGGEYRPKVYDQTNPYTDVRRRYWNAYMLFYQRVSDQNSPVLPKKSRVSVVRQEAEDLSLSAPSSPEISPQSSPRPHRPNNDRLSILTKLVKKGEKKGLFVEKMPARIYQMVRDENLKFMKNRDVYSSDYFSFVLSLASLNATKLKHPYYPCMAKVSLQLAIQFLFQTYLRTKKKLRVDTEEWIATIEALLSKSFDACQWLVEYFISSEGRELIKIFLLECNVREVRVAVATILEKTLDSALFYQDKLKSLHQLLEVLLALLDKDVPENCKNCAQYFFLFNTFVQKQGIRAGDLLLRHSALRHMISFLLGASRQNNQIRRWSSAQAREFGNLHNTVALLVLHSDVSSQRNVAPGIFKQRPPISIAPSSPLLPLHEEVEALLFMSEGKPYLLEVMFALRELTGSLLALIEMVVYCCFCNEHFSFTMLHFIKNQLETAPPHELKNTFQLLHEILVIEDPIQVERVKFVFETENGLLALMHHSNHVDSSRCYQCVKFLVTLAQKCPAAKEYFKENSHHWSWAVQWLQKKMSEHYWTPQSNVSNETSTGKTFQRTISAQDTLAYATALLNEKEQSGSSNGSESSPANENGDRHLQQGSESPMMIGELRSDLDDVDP

O=C(CCl)NCc1cccc(F)c1
inactive: USP19 -0.000373 | USP24 -0.154 | USP25 -0.362 | USP28 -0.556
